The values that follow come from PubChem BioAssay AID2316 (Broad Institute, 2010).

Each structure is given as a SMILES string. Out of some 29,000 compounds screened, fewer than 10 were called active. How the calls were made is not given here. Only a sample is shown.

A short description of this experiment: reversal of PD-1 mediated T-cell inhibition, primary screen, luminescence, primary human CD4 T cells, PD-L1 beads (AID 2316).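 Further: 0% = median vehicle wells and 100% = positive control.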 Conditions: CellTiter-Glo 96 h, stronger effect = higher value.
As to `C[C@@H]1CCCCO[C@@H](CN(C)C(=O)CCCN(C)C)[C@@H](C)CN([C@H](C)CO)C(=O)c2cc(NC(=O)Nc3ccc(F)cc3)ccc2O1`, the activation is 0.492% (inactive). The same measure for `C[C@@H]1CCCCO[C@@H](CN(C)S(=O)(=O)c2cccs2)[C@@H](C)CN([C@H](C)CO)C(=O)c2cc(NC(=O)Nc3ccc4c(c3)OCO4)ccc2O1`: -0.659% (inactive); for `C[C@H](CO)N1C[C@H](C)[C@@H](CN(C)Cc2ccccc2)Oc2c(NC(=O)C3CCOCC3)cccc2C1=O`: -1.74% (inactive); for `COC(=O)c1scc(S(=O)(=O)C(C)(C)C)c1-n1cccc1`: -0.136% (inactive). The same measure for `COc1cc(/C=C/C(=O)O[C@@H]2O[C@H](CO[C@@H]3O[C@H](CO)[C@@H](O)[C@H](O)[C@H]3O)[C@@H](O)[C@H](O)[C@H]2OC(=O)/C=C/c2cc(OC)c(O)c(OC)c2)cc(OC)c1O`: -0.424% (inactive). Consider `O=C(CCCN1C(=O)c2ccccc2C1=O)Nc1cccc2c1CCCC2`, for which the activation was 1.14% (inactive).

For `CCC1(C)C(=O)C=C2C(=COC(C)=C2C)C1O` (stereo not drawn), the activation was 0.686% (inactive). The same measure for `CCCOc1ccc(C(=O)C2C(=O)C(=O)N(c3nc(C)c(C(=O)OC)s3)C2c2ccco2)cc1` (stereo not drawn): 1.4% (inactive); for `Cc1ccc(S(=O)(=O)Nc2cccc3c2O[C@@H](CN(C)CC2CCCCC2)[C@H](C)CN([C@@H](C)CO)C3=O)cc1`: 3.09% (inactive); for `C[C@H]1CN([C@@H](C)CO)C(=O)Cc2cc(NC(=O)Nc3ccc(F)cc3)ccc2O[C@@H]1CN(C)C(=O)NC1CCCCC1`: 0.349% (inactive). Then `COc1ccc(S(=O)(=O)NCc2ccccn2)cc1I`, with 1.57% (inactive). Regarding `C[C@H](CO)N1C[C@H](C)[C@@H](CN(C)Cc2ccccc2)Oc2ccc(NC(=O)CCCN(C)C)cc2C1=O`, the activation was 1.04% (inactive). For the compound `Cc1noc(C)c1NC(=O)Nc1ccc2c(c1)C(=O)N([C@H](C)CO)C[C@H](C)[C@@H](CN(C)C(=O)Nc1ccccc1)O2`, the activation was 1.04% (inactive).

Turning to `C[C@H](CO)N1C[C@H](C)[C@H](CN(C)Cc2ccc3c(c2)OCO3)Oc2c(cccc2N(C)C)C1=O`, the activation was 0.478% (inactive). The same measure for `C[C@H]1CN([C@@H](C)CO)C(=O)c2cccc(NC(=O)CCCCCC(=O)Nc3ccccc3N)c2O[C@@H]1CN(C)CC1CCCCC1`: 0.769% (inactive); for `CS(=O)(=O)N(CC(=O)NC1CC1)c1ccc(Cl)c(C(F)(F)F)c1`: -0.255% (inactive); for `CCOC(=O)c1cnn2c(C(F)(F)F)cc(C)nc12`: 0.193% (inactive).

With `COC(=O)c1ccccc1NC(=O)C(C)Oc1ccccc1F` (stereo not drawn), the activation was 2.99% (inactive).
